{"source": "the supplement of paper PMC10105736", "binders": {"B1": {"name": "Hsc70-5 (protein)", "chain": "MLRVPKFLPRLARQAGVVPSHMSGASSMFRNLPGASNGISSQLRYKSGEVKGAVIGIDLGTTNSCLAVMEGKQAKVIENAEGARTTPSHVAFTKDGERLVGMPAKRQAVTNSANTFYATKRLIGRRFDDPEVKKDITNLSYKVVKASNGDAWVSSTDGKVYSPSQIGAFILMKMKETAEAYLNTPVKNAVVTVPAYFNDSQRQATKDAGQIAGLNVLRVINEPTAAALAYGMDKTEDKIIAVYDLGGGTFDISILEIQKGVFEVKSTNGDTLLGGEDFDNHIVNFLVAEFKKDSGIDIRKDNIAMQRLKEAAEKAKCELSSSQQTDINLPYLTMDAAGPQHMNLKLTRSKLESLVGDLIKRTIQPCQKALSDAEVSKSEIGEVLLVGGMTRMPKVQSTVQELFGRQPSRSVNPDEAVAVGAAVQGGVLAGDVTDVLLLDVTPLSLGIETLGGVFTRLISRNTTIPTKKSQVFSTASDGQTQVEIKVHQGEREMANDNKLLGSFTLVGIPPAPRGVPQIEVVFDIDANGIVHVSAKDKGTGKEQQIVIQSSGGLSKDEIENMIKKAEEYATADKQKRELIEIVNQGESIVHDTETKMEEFKSQLPAEECEKLKKEIADLRTLLANKETADLEEVRKATSSLQQSSLKLFELAYKKMSAERESNAGAGSSDSSSSSDTSGEAKKEEKN"}, "B2": {"name": "CycB (protein)", "chain": "MVGTTLKMRGDENASENFKQVQLKKLTVPSMEATTKRAALGDLQNRGISRPIAAKDAAQKDSKDLKLTDALRNAKARVDSHWKKQPLGSTNGNGNGAVPPKVNEGGVSAFLRSNSVRNRVPTKTTVEPTKVTVKSSSSENVNEPTLKREDSNLSKKSLTKLRAALAKPVMGVSGIRREPVAVSRKEAETKKELPETKKDSLEVKKDATRMPLIRGNSAVTTTTSTMPTTMSLSSKRLAGIEDIDANDKENLVLVSEYVNDIYDYLYQVELEQPIHKDHLAGQKEVSHKMRAVLIDWINEVHLQFHLAAETFQLAVAIIDRYLQVVKDTKRTYLQLVGVTALFIATKYEELFPPAIGDFVFITDDTYTARQIRQMELQIFKAIDCNLSRPLPIHFLRRYSKAAGAEDEHHTMSKYFIELASVDYEMATYRPSEIAAASLFLSLHLLNGNHRAGTGFNDRHWTPTLTFYSRYSAAHLRPITRLIAKLARDAPQAKLKAIYNKYQGSKFQKIALRTELTGALMDSIVGQSQRK"}, "B3": {"name": "Cyp4d2 (protein)", "chain": "MLGVVGVLLLVAFATLLLWDFLWRRRGNGILPGPRPLPFLGNLLMYRGLDPEQIMDFVKKNQRKYGRLYRVWILHQLAVFSTDPRDIEFVLSSQQHITKNNLYKLLNCWLGDGLLMSTGRKWHGRRKIITPTFHFKILEQFVEIFDQQSAVMVEQLQSRADGKTPINIFPVICLTALDIIAETAMGTKINAQKNPNLPYVQAVNDVTNILIKRFIHAWQRVDWIFRLTQPTEAKRQDKAIKVMHDFTENIIRERRETLVNNSKETTPEEEVNFLGQKRRMALLDVLLQSTIDGAPLSDEDIREEVDTFMFEGHDTTTSAISFCLYEISRHPEVQQRLQQEIRDVLGEDRKSPVTLRDLGELKFMENVIKESLRLHPPVPMIGRWFAEDVEIRGKHIPAGTNFTMGIFVLLRDPEYFESPDEFRPERFDADVPQIHPYAYIPFSAGPRNCIGQKFAMLEMKSTVSKLLRHFELLPLGPEPRHSMNIVLRSANGVHLGLKPRA"}, "B4": {"name": "RpS3A (protein)", "chain": "MAVGKNKGLSKGGKKGGKKKVVDPFSRKDWYDVKAPNMFQTRQIGKTLVNRTQGQRIASDYLKGRVFEVSLADLQKDIDPERSFRKFRLIAEDVQDRNVLCNFHGMDLTTDKYRSMVKKWQTLIEAIVEAKTVDGYLLRVFCIGFTAKDQQSQRKTCYAQQSQVRKIRARMTDIITNEVSGADLKQLVNKLALDSIAKDIEKSCQRIYPLHDVYIRKVKVLKKPRFDVSKLLELHGDGGGKSVEAVVSSEGAVIDRPEGYEPPVQEAV"}, "B5": {"name": "CG33169 (protein)", "chain": "MRQLKGKVKETRKQKKERKLDNLETQAKIRTVVLPALGVLAVFLVLFVYLKTRPAVLA"}, "B6": {"name": "PolZ2 (protein)", "chain": "MQAEIKADIIVEAMEVLVNHILYVRGIYPSHIFKMKRMYNSPIYVSIFPPLNNYLAGVLKSAQELLRRRELQCLELIVYQKENEKLESYKMQLETQRSGLPAEDHLMEFEQNMRSVIYKISQRLNQAPKLPAGSCQFKVHLHTTQEAFIRFSHDSQYQEFPWLQTQKTESQATGRTVYLLPLARVDDLGLKMDVLIVN"}}, "experiment_in_all_cases": "MAPPIT interaction score (arbitrary units); higher = stronger binary interaction signal, active = hit call of the paper", "key": {"CG31121": {"biological_target": "CG31121", "conditions": "MAPPIT configuration: N-N; pair source set: Curagen_high_conf"}, "CG31550": {"biological_target": "CG31550", "conditions": "MAPPIT configuration: N-N; pair source set: Lit-BS-16"}, "GstE2": {"biological_target": "GstE2", "conditions": "MAPPIT configuration: N-N; pair source set: Finley_Y2H"}, "PAN3": {"biological_target": "PAN3", "conditions": "MAPPIT configuration: N-N; pair source set: Lit-BS-16"}, "Rbp6": {"biological_target": "Rbp6", "conditions": "MAPPIT configuration: N-N; pair source set: Finley_Y2H"}, "CG34149": {"biological_target": "CG34149", "conditions": "MAPPIT configuration: N-C; pair source set: RRS"}, "CG32182": {"biological_target": "CG32182", "conditions": "MAPPIT configuration: N-N; pair source set: RRS"}, "CG31523": {"biological_target": "CG31523", "conditions": "MAPPIT configuration: N-C; pair source set: screen_3"}, "EMC5": {"biological_target": "EMC5", "conditions": "MAPPIT configuration: N-C; pair source set: screen_3"}, "RNASEK": {"biological_target": "RNASEK", "conditions": "MAPPIT configuration: N-C; pair source set: screen_3"}, "CG3085": {"biological_target": "CG3085", "conditions": "MAPPIT configuration: N-C; pair source set: screen_3"}, "CG8281": {"biological_target": "CG8281", "conditions": "MAPPIT configuration: N-N; pair source set: screen_1"}, "Gale": {"biological_target": "Gale", "conditions": "MAPPIT configuration: N-N; pair source set: DPIM"}, "PHDP": {"biological_target": "PHDP", "conditions": "MAPPIT configuration: N-N; pair source set: Finley_Y2H"}, "Vsx2": {"biological_target": "Vsx2", "conditions": "MAPPIT configuration: N-N; pair source set: Finley_Y2H"}, "eco": {"biological_target": "eco", "conditions": "MAPPIT configuration: N-N; pair source set: screen_1"}}, "note": "A number with no mark means an inactive call.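 Rule for the calls: active = MAPPIT score above the 99th percentile of random reference set scores in the same batch; inactive = at or below it.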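 Note: HEK293T cells with Epo stimulation, STAT-responsive firefly luciferase reporter, fold induction versus unstimulated cells divided by the larger fold induction of two negative controls lacking either bait or prey.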"}
{"binder": "B1", "values": [{"measurement": "MAPPIT interaction score", "setting": "CG31121", "result": 0.0518}]}
{"binder": "B2", "values": [{"measurement": "MAPPIT interaction score", "setting": "CG31550", "result": 0.517}, {"measurement": "MAPPIT interaction score", "setting": "GstE2", "result": 0.748}, {"measurement": "MAPPIT interaction score", "setting": "PAN3", "result": 0.557}, {"measurement": "MAPPIT interaction score", "setting": "Rbp6", "result": 0.383}]}
{"binder": "B3", "values": [{"measurement": "MAPPIT interaction score", "setting": "CG34149", "result": -1.31}]}
{"binder": "B4", "values": [{"measurement": "MAPPIT interaction score", "setting": "CG32182", "result": 0.147}]}
{"binder": "B5", "values": [{"measurement": "MAPPIT interaction score", "setting": "CG31523", "result": 0.414}, {"measurement": "MAPPIT interaction score", "setting": "EMC5", "result": -0.647}, {"measurement": "MAPPIT interaction score", "setting": "RNASEK", "result": 0.381}]}
{"binder": "B6", "values": [{"measurement": "MAPPIT interaction score", "setting": "CG3085", "result": 1.42}, {"measurement": "MAPPIT interaction score", "setting": "CG8281", "result": 1.67}, {"measurement": "MAPPIT interaction score", "setting": "Gale", "result": 0.112}, {"measurement": "MAPPIT interaction score", "setting": "PHDP", "result": -0.0614}, {"measurement": "MAPPIT interaction score", "setting": "Vsx2", "result": 0.017}, {"measurement": "MAPPIT interaction score", "setting": "eco", "result": 0.29}]}
